Screens deposited in PubChem by National Center for Advancing Translational Sciences (NCATS).
A selection: hits, their analogues and other compounds. The true share with any hit is near 11%.
NPR1 antag – human Npr1 receptor antagonism; P16066; HEK293 hNpr1 GloSensor cGMP, ANP-stimulated luminescence; Potency, µM (top dose mostly 46.3 µM), most hits filed as inhibitors; 76,000 tested, 1.6% active; AID 1347048; calls by dose curve; further: nearly all actives have a fitted effect of over 60% in size
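HEK293 cells stably expressing human Npr1 and cGMP GloSensor pGS-40F, loaded 2 h with 2% GloSensor reagent, given compound 30 min at room temperature. Luminescence read before and 20 min after 0.1 nM hNppA.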
Luciferase inh – blocks purified firefly luciferase enzyme activity | P08659 | purified P. pyralis luciferase, luminescence, biochemical | Potency, µM (highest dose often 115 µM), actives largely listed as inhibitors | 76,000 tested, 2.5% active; further: nearly all actives have a fitted effect of over 65% in size
Target sequence (P08659 whole entry, looked up): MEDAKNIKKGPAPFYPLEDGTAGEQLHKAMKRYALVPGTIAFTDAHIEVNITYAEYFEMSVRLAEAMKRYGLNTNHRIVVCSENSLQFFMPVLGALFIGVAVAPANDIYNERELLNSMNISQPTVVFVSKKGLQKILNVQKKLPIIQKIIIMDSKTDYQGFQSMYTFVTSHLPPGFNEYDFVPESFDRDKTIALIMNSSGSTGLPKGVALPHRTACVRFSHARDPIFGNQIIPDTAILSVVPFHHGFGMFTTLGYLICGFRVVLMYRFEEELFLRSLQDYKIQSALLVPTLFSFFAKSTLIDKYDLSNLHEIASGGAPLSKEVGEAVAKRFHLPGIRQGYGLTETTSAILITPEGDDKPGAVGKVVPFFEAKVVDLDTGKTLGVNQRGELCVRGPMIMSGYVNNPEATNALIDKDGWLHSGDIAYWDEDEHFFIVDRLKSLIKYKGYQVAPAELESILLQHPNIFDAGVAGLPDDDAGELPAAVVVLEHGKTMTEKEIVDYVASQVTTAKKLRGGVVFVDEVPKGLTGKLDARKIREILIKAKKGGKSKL
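Purified 10nM P. pyralis luciferase with 10uM D-luciferin and 10uM ATP in 50mM Tris acetate pH 7.5, 10mM Mg acetate, 0.01% Tween-20, 0.05% BSA. qHTS titration; luminescence read by CCD imager.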
NIH3T3 tox – NIH 3T3 cell cytotoxicity; Potency, µM (titrated, usually from 96.7 µM), actives largely listed as inhibitors; 94,000 tested, 4.3% active; NIH 3T3 viability, CellTiter-Glo ATP luminescence, 48-72 h; AID 1345082; further: nearly all actives have a fitted effect of over 55% in size
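NIH 3T3 cells at 400 cells/well received 23 nL of compound by pintool and were incubated 48 or 72 h at 37 °C. Viability was read as ATP-coupled CellTiter-Glo luminescence.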
HEK cytotox – kills HEK 293 cells; HEK 293 viability, ATP luminescence (CellTiter-Glo), 48-72 h; Potency, µM (doses to about 115 µM), most hits filed as inhibitors; 94,000 tested, 6.6% active; further: nearly all actives have a fitted effect of over 60% in size
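Viability of HEK 293 cells, plated at 250 cells/well, was judged by cellular ATP after compound treatment for 48 or 72 hr. Luminescence was imaged 10 min after CellTiter-Glo addition at room temperature.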
Numbers stand for hits; – = inactive; ? = inconclusive; · = not tested or not shown. Unless noted, the call rests on the fitted dose curve; in most records, active means well fitted curve in the direction sought with a large enough effect; inconclusive means small, poorly fitted or top-dose-only effect, or another doubt; inactive means no such curve, though single readings can be large; an effect the other way counts as inactive or inconclusive.

SMILES | NPR1 antag | Luciferase inh | NIH3T3 tox | HEK cytotox
COc1ccccc1-c1csc(CN2CC(C)(NC(=O)C3CC3)C2)n1 | – | – | – | ?
CCOCCCNC(=O)c1nnn2cc(-c3ccccc3)[nH]c(=O)c12 | – | – | ? | –
COc1ccc(CCNC(=O)C2CN(C3CCCCC3)C(=O)N2)cc1 (centres undefined) | · | · | – | –
COc1ccccc1-c1cccc(CN2CCCC(C(=O)N3CCN(C(C)=O)CC3)C2)c1 (centres undefined) | · | · | – | ?
O=C(c1ccc2nc(-c3cccnc3)oc2c1)N1CCOCC1 | · | · | – | ?
O=C(Nc1ncc(-c2cccc(F)c2)c2c1OCC2)c1c[nH]c2ccccc12 | – | ? | 40µM | 50µM
Cc1ccc(CN2CCc3oc(C)c(C(=O)NCCN4CCCCC4)c3C2)cc1 | – | – | – | ?
CCC(CC)NC(=O)CCC1CCN(C(=O)c2ccccc2Cl)CC1 | – | 40µM | – | ?
CC(Oc1ccccc1)C(=O)N1CCCN(c2cc(-c3ccc(Cl)cc3)[nH]n2)CC1 (centres undefined) | ? | – | ? | 40µM
Cc1nn(C)c2nc(N3C[C@@H]4CCN(C)[C@@H]4C3)sc12 | – | – | – | –
Cc1nc(CN2C[C@H](C(=O)Nc3cccc(Cl)c3)C[C@@H]2c2ccc(F)cc2)cs1 | ? | – | 50µM | 50µM
O=c1c2c(n(Cc3cccnc3)n1CCc1ccccc1)CN(CC1CC1)CC2 | – | – | 40µM | –
CC(C)Oc1ccc(CNC(=O)c2ccc(Cn3ccn4nc5c(c4c3=O)CCCC5)cc2)cc1 | ? | – | ? | 35µM
O=C(NCCN[S+](=O)([O-])c1ccccc1)c1cccc(-c2ccc(C(F)(F)F)cc2)c1 | · | · | 22.4µM | 10µM
CC(C)NC(=O)c1cc(-c2ccc(Cl)nc2)nc2c1cnn2C | · | · | 22.4µM | ?
COc1ccc2[nH]c(C[C@@H]3C[C@@H](C(C)C)[C@H](CNCc4ccccc4O)C=C3C)nc2n1 | ? | – | 35µM | 45µM
O=C(c1ccccc1F)N1CCn2c(nnc2-c2ccccc2)C1 | – | – | – | –
Cc1noc(-c2ccc3c(c2)OCO3)c1C(=O)NCCCCc1ccccc1 | – | – | ? | ?
Cc1cnc(CCNC(=O)Cn2c(=O)oc3ccccc32)n1C1CC1 | – | – | – | –
CC(C)Oc1cccc(-c2nc(C(=O)NCc3ccco3)cs2)c1 | – | ? | ? | ?
CNC(=O)c1cc(C2CC2)nc2onc(C3CCN(C(=O)C4CC4)CC3)c12 | · | · | – | ?
CC(C(=O)N1CCC2(CC1)N(Cc1ccccc1)C(=O)CS2(=O)=O)c1ccccc1 (centres undefined) | · | · | ? | –
CN1C[C@H](C(=O)N2CCN(c3ccccn3)CC2)C[C@H]1c1cccc(C(F)(F)F)c1 | – | – | ? | 89µM
Cn1cc(CN2CCNc3cc(Nc4ccccc4)ncc3C2)cn1 | – | 28µM | ? | –
CNC(=O)C1CCCN1Cc1ccc(-c2cncnc2)cc1 (centres undefined) | · | · | – | –
SMILES | NPR1 antag | Luciferase inh | NIH3T3 tox | HEK cytotox
CN(C)c1ccc(CN2Cc3[nH]cnc3C[C@H]2c2nc(-c3ccncc3)no2)cc1 | – | – | ? | –
O=c1n(-c2ccc([N+](=O)[O-])cc2)nc2n1CCN(Cc1ccccc1)C2 | – | – | ? | 28µM
O=C1NCc2ccccc2CC12CCN(Cc1ccc(Oc3ccccc3)cc1)C2 (centres undefined) | · | · | 32µM | ?
CCNC(=O)c1coc(COc2ccc3c(c2)C(c2cccc(F)c2)N(C(=O)C(C)(C)C)CC3)n1 (centres undefined) | – | – | ? | ?
COc1cccc(NC(=O)C2(C)CN(C)Cc3ccc(NCc4ccccc4)nc32)c1 (centres undefined) | – | – | 39.8µM | ?
CN(C)CCNC(=O)c1ccc2c(c1)C1(CCN(CC3CC3)C1)CN2Cc1ccccc1 (centres undefined) | – | – | 32µM | 45µM
C[S+](=O)([O-])N1CCC2(CC1)CC(c1cccc(C(F)(F)F)c1)=NO2 | · | · | – | ?
CN(Cc1ccc2nonc2c1)C(=O)C1CCN(C(=O)C2CCCC2)CC1 | – | – | 39.8µM | ?
O=C(Cn1nc2n(c1=O)CCCC2)Nc1ccc2c(c1)OCO2 | – | ? | – | –
COc1cccc(-c2cccc(C(=O)N3CCN(C(=O)c4ccccc4Cl)CC3)c2)c1 | · | · | – | ?
Cc1ccc(CN2C(=O)OC(c3cccc(NC(=O)c4cccs4)c3)C2C(=O)NCC(C)C)cc1 (centres undefined) | – | – | ? | ?
CC(C)(C)c1nnc2ccc(C(=O)N3CCOCC3)cn12 | · | · | – | –
Cc1ccc(-c2cc3c(=O)n(CCNC(=O)c4ccc[nH]c4=O)ccn3n2)cc1C | – | 7.94µM | – | –
CC(C)(Oc1nn(Cc2cccc(Cl)c2)c2ccccc12)C(=O)NCCN1CCOCC1 | – | – | ? | 50µM
Cc1ccc2nc(CO[C@H]3CN(Cc4ccc(C(=O)O)cc4)C[C@H]3F)[nH]c2c1 | – | ? | – | –
CC(=O)Nc1ccc(CN2CCC3(CC2)CNc2ccccc2[S+](=O)([O-])N3)cc1 | – | – | – | –
COc1ccc(C(=O)N2CCCC3(C2)C(=NC2CCCCC2)NC(=O)N3c2cc(F)cc(F)c2)cc1 (centres undefined) | · | · | – | –
O=C(NC1CCN(c2nccc(Nc3ccccc3F)n2)CC1)c1ccc(C(F)(F)F)cc1 | · | · | 35µM | 25µM
COC1CCC(C(=O)N2CCc3c(n(CCOc4ccccc4)n(-c4ccccc4)c3=O)C2)CC1 (centres undefined) | – | – | 20µM | –
COc1ccc(-c2noc([C@@H]3Cc4nc[nH]c4CN3Cc3cccs3)n2)cc1 | – | 71µM | 89µM | ?
O=C(NCc1ccccc1Cl)C1CCN(Cc2ccccc2-c2ccccc2F)CC1 | · | · | 45µM | ?
COC(=O)NC1CCN(c2ccc3nnc(C)n3n2)CC1 | · | · | – | –
COc1ccccc1-c1[nH]nc2ncc(C(=O)NCc3ccccc3)nc12 | – | – | – | ?
Cc1ccc2c(n1)N(C)[C@H](CO)CCN(CC1CCCCC1)C2 | – | – | ? | 45µM
O=C(NCCc1ccccc1)C1c2ccccc2C(=O)N(Cc2ccccc2)C12CCCC2 (centres undefined) | – | – | 32µM | 40µM
O=C1NCCOCCN(S(=O)(=O)c2cccc(F)c2)[C@H]2CCC[C@@H]12 | – | – | – | –
c1ccc(CN2Cc3[nH]cnc3C[C@H]2c2nc(-c3ccccc3)no2)cc1 | – | – | ? | 71µM
Fc1ccc(CN2CCOC[C@H]2c2ncc(-c3ccc(Cl)s3)[nH]2)cc1 | ? | – | ? | 79µM
Cc1ccc(-c2cnc3n[nH]c(-c4ccccc4)c3n2)cc1 | – | – | ? | 32µM
Cc1cccc(-n2nc(C)c(CCC(=O)N3CCSCC3)c2Oc2ccccc2)c1 | – | – | ? | 45µM
